Compounds with a hit are over-represented: about 20% of the library has one in this group of screens.
CHX counter – affects cycloheximide protein synthesis inhibition readout, counter-screen. cell reporter, cycloheximide protein synthesis inhibition counterscreen. max response, %. actives 12% (n = 300,000); in the data active means max response mostly above about 13%, no sharp cut-off; inactive means mostly below about 14%; further: read at 38.3 µM for the half of the compounds with a filed dose; 0% is about no effect
Pf growth 96h – inhibits malaria parasite growth, 96 h; Potency, µM (doses to about 28.7 µM), for the others: top-dose activity change, negative = inhibition, usual class: inhibitors; P. falciparum luciferase reporter growth, 96 h; actives 6.9% (n = 320,000); AID 504834; further: potency means the concentration at half of the fitted maximal effect; on the % scale 0 is the no-effect control and ±100 the full control effect
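Plates of compound plus infected erythrocytes (2% hematocrit, 0.05% parasitemia final) incubate 96 hours, 37 C, 5% CO2. Detection reagent added; reduced luminescence from the parasites' luciferase reporter flags inhibition.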
HCMV inh – inhibitors of human cytomegalovirus | HFF cells, HCMV-luciferase reporter, 72 h; hits give low values | activity change, negative = inhibition, % at 57.5 µM | actives 4.5% (n = 410,000) | AID 1259415; in the data active means activity change below about -60%; inconclusive means no clear call, values can overlap the other calls; inactive means above about -39%; further: on the % scale 0 is the no-effect control and ±100 the full control effect
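Luciferase read-out from HCMV-luciferase-infected HFFs (MOI 1 PFU/cell) 72 h post infection at 37C; compounds added after 16 h cell attachment; activity normalized between buffer-only basal and Salinomycin (10uM) inhibitor controls.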
Shiga inhibitor – Shiga toxin inhibition. Vero cells, Shiga toxin protein synthesis inhibition reporter. inhibition, % at 38.7 µM. AID 2315. actives 9.2% (n = 290,000); in the data active means inhibition mostly above about 28%, no sharp cut-off; inactive means mostly below about 43%; further: 0% is about no effect
Pf growth 48h – P. falciparum growth inhibition at 48 hours (one generation); P. falciparum luciferase growth in erythrocytes, 48 h; Potency, µM (doses to about 28.7 µM), for the others: at the top dose activity change, negative = inhibition, actives largely listed as inhibitors; actives 5.9% (n = 310,000); further: potency means the concentration at half of the fitted maximal effect; on the % scale 0 is the no-effect control and ±100 the full control effect
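Read-out is firefly luciferase luminescence from an integrated reporter in P. falciparum, so falling signal marks reduced parasite growth. Infected erythrocytes were at 2% hematocrit and 0.1% parasitemia (final) in Albumax-supplemented RPMI 1640.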
Active calls of the source: *; ? = inconclusive; . = not tested or not shown; [ ] = dose if it differs, or a comment. Unless noted, the call rests on the fitted dose curve; in most records, active means well fitted inhibition curve with a large enough effect; inconclusive means small, poorly fitted or top-dose-only effect, or another doubt; inactive means no such curve, though single readings can be large or run the other way.

SMILES	CHX counter	Pf growth 96h	HCMV inh	Shiga inhibitor	Pf growth 48h
O=C(C(=O)c1cc(Br)ccc1O)c1cc(Br)ccc1O	.	.	-97*	.	.
CCOC(=O)C1=C(CSc2nc(-c3ccncc3)ccc2C#N)OC(N)=C(C#N)C1c1cccnc1 (centres undefined)	2	?	-1	30	13µM*
Cc1ccc(COc2cccc3cc(-c4noc(-c5ccc(C)cc5)n4)c(=O)oc23)cc1	.	.	-18	.	.
Nc1ccc(/C=C/C(=O)c2cccs2)cc1	40*	35%	28	68*	321%
O=C(CCc1ccccc1)NC(c1cccs1)c1cc(Cl)c2cccnc2c1O (centres undefined)	9	10%	-102*	-12	0.41µM*
CCc1ccc(NCc2cc3c(C)nn(-c4ccccc4)c3[nH]c2=O)cc1	-3	?	26	-8	.
O=[N+]([O-])c1cccc(/C=N\N2CCN(c3ccc(Cl)cc3)CC2)c1	-3	8.3µM*	-8	0	-6%
O=C(Cc1ccccc1F)Nc1nc2ccccc2[nH]1	24*	-5%	-12	41	5%
Cc1ccsc1CCN1C(=O)N(c2ccccc2)C(=O)C1CC(=O)Nc1ccc(Cl)cc1 (centres undefined)	.	.	2	.	.
O=C(CSc1nnc(NC(=O)C2CC2)s1)Nc1ccccc1Cl	-3	15%	-63*	-2	15%
CCC/C(C)=N/NC(=O)c1ccccc1O	27*	?	12	105*	-11%
Nc1cc(=O)[nH]c(SCCSc2ccc(F)cc2)n1	-5	16%	-20	23	13%
CCc1ccccc1NC(=O)C(=O)NCCc1sc(-c2cccc(C)c2)nc1C	.	.	-30	.	.
CCOc1cc(N2CCOCC2)c(OCC)cc1NC(=O)Cc1ccccc1	1	?	-20	18	?
c1cc2c(cc1-n1cnnn1)OCO2	-1	51%	94	45	0%
Cc1oc2cc(Br)c(O)c(Br)c2c1-c1ccccc1	18*	23%	.	59*	-1%
CS(=O)(=O)c1ccc2nc(NC(=O)CN3C(=O)C4CC=CCC4C3=O)sc2c1 (centres undefined)	12	-1%	33	8	4%
CCCn1c(C(CO)Nc2nc(-c3cccc(Br)c3)cs2)nc2ccccc21 (centres undefined)	-5	5.9µM*	-18	-3	?
O=c1nccc(N/N=C/c2ccccc2O)[nH]1	27*	0.83µM*	-91*	31	9.3µM*
O=C(NCc1ccc2c(c1)OCO2)c1ccc(Br)o1	9	10%	112	39	2%
CCOc1ccc(-n2c(SC(C)C)nc3c(c2=O)SCC3)cc1	2	151%	-33	-8	8.3µM*
CC1C(=NO)C(C)C(c2ccc(N(C)C)cc2)NC1c1ccc(N(C)C)cc1 (centres undefined)	-1	1.9µM*	10	-6	?
O=[N+]([O-])c1cc(F)c(N2CCCCC2)cc1N1CCOCC1	0	0%	-29	-4	22%
O=C(NCc1ccccc1)NC(=O)c1ccccc1	2	.	-9	47	23%
COc1cc(C(=S)N2CCOCC2)ccc1OS(=O)(=O)c1ccccc1[N+](=O)[O-]	11	51%	-5	-12	-9%
SMILES	CHX counter	Pf growth 96h	HCMV inh	Shiga inhibitor	Pf growth 48h
Nc1ccc(S(=O)(=O)NC2(C(F)(F)F)NC(=O)N(c3ccccc3F)C2=O)cc1 (centres undefined)	13	-20%	-12	36	36%
O=C(CCc1ccccc1)N1CCc2c([nH]c3ccccc23)C1c1ccc(Cl)cc1 (centres undefined)	.	.	-68*	.	.
COc1ccc(-c2noc(CCc3ccccc3)n2)cc1	23*	-14%	-8	88*	39%
CCn1c(NCc2ccc(N(C)C)cc2)nc2ccccc21	30*	?	94	35*	47%
COc1ccc(N2CC(NC(=O)c3ccc(S(=O)(=O)N4CCCC4)cc3)CC2=O)cc1 (centres undefined)	.	.	48	.	.
CCN(c1ccccc1)S(=O)(=O)c1ccc(C(C(=O)OC)C(=O)OC)c([N+](=O)[O-])c1	-2	8%[5.75 µM]	15	11	-24%[5.75 µM]
COc1cccc(C(=O)C(=O)NC(C)(C)C)c1	.	.	38	.	.
CC(=O)c1ccccc1NC(=O)COC(=O)c1cc[n+]([O-])cc1	.	.	-13	.	.
Cc1onc(-c2c(F)cccc2Cl)c1C(=O)N=C(N)N1CC(C)OC(C)C1 (centres undefined)	0	10µM*	7	16	?
Oc1ccc(Cl)cc1CNCC1CCCCC1	.	12µM*	23	.	1.9µM*
O=c1c2cnn(-c3ccccc3Cl)c2ncn1Cc1cccnc1	-3	13µM*	-20	-17	?
CCOC1=C2[C@H](c3ccc(Cl)cc3)N(S(=O)(=O)c3ccc(C)cc3)C[C@H]2n2c(=O)n(-c3ccccc3)c(=O)n2C1	.	.	0	.	.
Cc1ccc(-n2ncc3c(NCc4ccccc4)ncnc32)cc1C	.	.	27	.	.
N=c1n(CCO)c2ccccc2n1Cc1ccccc1	-3	-8%[5.75 µM]	?	-11	2%
N/C(=N\OC(=O)c1ccco1)c1ccccn1	44*	?	-9	95*	108%
CC(C)(C)OC(=O)NCCCCCNC(=O)c1[nH]cnc1C(=O)NC1CCN(C(=O)OC(C)(C)C)CC1	.	2.1µM*	16	.	9.3µM*
COC(=O)c1ccc(CSc2nc3ccccc3c(=O)n2CC(C)C)o1	1	?	22	-4	-22%
Cc1cc(C(=O)Nc2ccc3c(c2)OCCO3)co1	57*	20%	163	76*	205%
Cc1ccc(C)c(OCCn2cc(/C=C(/C#N)C(=O)NCC3CCCO3)c3ccccc32)c1 (centres undefined)	-3	45%	-5	-11	2.1µM*
COc1ccc(NCC(=O)N/N=C2\CCCC(C)C2)cc1 (centres undefined)	0	22%	15	4	-17%
CCc1ccccc1NC(=O)Nc1ccc(F)cc1	14*	?	0	31	0%
COc1ccc(OCCn2c(=N)n(CCO)c3ccccc32)cc1	4	.	-10	-13	-19%
CCOC(=O)c1cccc(NC(=O)c2ccc3c(c2)OCO3)c1	21*	-26%	27	33*	64%
Cc1ccc(-c2nnn(CC(=O)N(CC(=O)NC3CCCC3)c3ccc(F)c(Cl)c3)n2)o1	-1	13µM*	-16	-9	9.3µM*
CCCCOCCCNC(=O)CC(C)c1ccccc1 (centres undefined)	6	119%	19	11	?
CCOc1ccccc1NC(=O)c1ccc2[nH]c(C)c(C)c2c1	42*	?	45	43*	15µM*
O=c1cc(/C=C/c2ccccc2)oc2ccccc12	47*	-1%	179	107*	?
CCn1cc([N+](=O)[O-])c(C(=O)N2N=C3/C(=C/c4cccs4)CCCC3C2c2cccs2)n1 (centres undefined)	0	?	43	-2	?

Bioassay records from PubChem.
